# Source: ChEMBL document CHEMBL1961873, “Compounds: GSK PKIS; Assays: Nanosyn kinase panel” (2012)
# What was measured:
# [1] = target: Sphingosine kinase 1 (Homo sapiens) (UniProt Q9NYA1); conditions: at 1 µM;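 further: mean SPHK1 inhibition value reported from the GSK PKIS kinase panel screen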
# [2] = target: T1, Sphingosine kinase 2 (Homo sapiens) (UniProt Q9NRA0); conditions: at 0.1 µM
# T1 sequence (whole entry): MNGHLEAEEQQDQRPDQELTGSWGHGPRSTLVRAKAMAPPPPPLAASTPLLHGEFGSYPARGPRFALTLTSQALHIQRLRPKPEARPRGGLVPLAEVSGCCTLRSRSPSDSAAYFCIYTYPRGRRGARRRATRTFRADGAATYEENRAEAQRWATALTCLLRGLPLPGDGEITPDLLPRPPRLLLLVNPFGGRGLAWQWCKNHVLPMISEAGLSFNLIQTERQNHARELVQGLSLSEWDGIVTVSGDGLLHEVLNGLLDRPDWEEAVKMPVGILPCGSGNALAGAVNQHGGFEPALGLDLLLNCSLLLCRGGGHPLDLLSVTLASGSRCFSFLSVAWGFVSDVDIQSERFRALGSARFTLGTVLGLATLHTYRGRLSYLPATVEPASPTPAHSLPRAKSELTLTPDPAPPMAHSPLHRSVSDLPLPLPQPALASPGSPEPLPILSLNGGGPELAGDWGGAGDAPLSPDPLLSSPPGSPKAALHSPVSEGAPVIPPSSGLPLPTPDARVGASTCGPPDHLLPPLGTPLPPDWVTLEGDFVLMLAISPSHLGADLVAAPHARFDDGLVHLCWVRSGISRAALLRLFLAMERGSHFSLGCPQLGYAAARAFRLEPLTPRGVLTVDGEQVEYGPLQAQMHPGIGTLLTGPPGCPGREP
# [3] = target: T1, Sphingosine kinase 2 (Homo sapiens); conditions: at 1 µM
# [4] = target: Casein kinase II subunit alpha (Homo sapiens) (UniProt P68400); conditions: at 0.1 µM
# [5] = target: Casein kinase II subunit alpha (Homo sapiens) (UniProt P68400); conditions: at 1 µM
# [6] = target: T2, Inhibitor of nuclear factor kappa-B kinase subunit alpha (Homo sapiens) (UniProt O15111); conditions: at 0.1 µM
# T2 sequence (whole entry): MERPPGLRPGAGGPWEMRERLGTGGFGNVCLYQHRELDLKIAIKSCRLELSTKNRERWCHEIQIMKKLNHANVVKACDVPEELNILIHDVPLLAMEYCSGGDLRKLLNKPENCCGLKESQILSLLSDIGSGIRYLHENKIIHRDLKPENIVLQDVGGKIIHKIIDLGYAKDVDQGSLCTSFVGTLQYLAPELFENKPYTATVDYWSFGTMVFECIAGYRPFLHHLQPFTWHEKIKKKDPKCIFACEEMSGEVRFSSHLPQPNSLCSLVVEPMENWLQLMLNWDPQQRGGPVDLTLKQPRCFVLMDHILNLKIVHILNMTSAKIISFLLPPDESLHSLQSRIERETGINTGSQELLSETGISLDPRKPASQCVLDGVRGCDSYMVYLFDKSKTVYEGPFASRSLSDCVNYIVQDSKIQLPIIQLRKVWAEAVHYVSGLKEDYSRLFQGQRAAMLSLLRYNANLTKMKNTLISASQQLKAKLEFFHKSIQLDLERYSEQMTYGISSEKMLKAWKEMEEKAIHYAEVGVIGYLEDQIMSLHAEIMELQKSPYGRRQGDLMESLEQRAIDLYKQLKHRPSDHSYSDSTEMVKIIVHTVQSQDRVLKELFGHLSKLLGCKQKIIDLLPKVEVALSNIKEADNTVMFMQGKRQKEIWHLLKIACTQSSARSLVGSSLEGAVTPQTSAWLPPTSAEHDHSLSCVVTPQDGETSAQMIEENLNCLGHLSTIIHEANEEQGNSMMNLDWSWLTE
# [7] = target: T2, Inhibitor of nuclear factor kappa-B kinase subunit alpha (Homo sapiens); conditions: at 1 µM
# [8] = target: T3, Inhibitor of nuclear factor kappa-B kinase subunit beta (Homo sapiens) (UniProt O14920); conditions: at 0.1 µM
# T3 sequence (whole entry): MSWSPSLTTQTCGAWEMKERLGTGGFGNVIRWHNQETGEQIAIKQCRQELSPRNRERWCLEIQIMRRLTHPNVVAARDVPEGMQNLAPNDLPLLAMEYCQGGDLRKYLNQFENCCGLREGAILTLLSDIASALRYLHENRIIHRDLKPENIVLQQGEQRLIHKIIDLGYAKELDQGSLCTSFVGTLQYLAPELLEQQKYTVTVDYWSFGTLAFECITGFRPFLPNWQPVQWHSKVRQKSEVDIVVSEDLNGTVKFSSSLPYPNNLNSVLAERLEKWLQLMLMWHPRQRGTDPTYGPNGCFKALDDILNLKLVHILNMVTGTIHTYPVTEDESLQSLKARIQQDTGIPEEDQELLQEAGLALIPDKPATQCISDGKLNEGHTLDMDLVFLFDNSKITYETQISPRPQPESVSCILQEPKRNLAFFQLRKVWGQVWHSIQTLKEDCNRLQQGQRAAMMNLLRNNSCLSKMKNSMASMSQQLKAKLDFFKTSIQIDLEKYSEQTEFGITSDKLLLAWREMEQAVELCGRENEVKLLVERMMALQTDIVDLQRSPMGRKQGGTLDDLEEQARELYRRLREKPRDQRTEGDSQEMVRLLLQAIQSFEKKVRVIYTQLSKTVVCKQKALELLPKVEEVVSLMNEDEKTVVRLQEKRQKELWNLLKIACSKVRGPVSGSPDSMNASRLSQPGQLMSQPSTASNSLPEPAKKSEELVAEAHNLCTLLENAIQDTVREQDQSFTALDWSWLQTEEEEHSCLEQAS
# [9] = target: T3, Inhibitor of nuclear factor kappa-B kinase subunit beta (Homo sapiens); conditions: at 1 µM
# [10] = target: T4, Inhibitor of nuclear factor kappa-B kinase subunit epsilon (Homo sapiens) (UniProt Q14164); conditions: at 0.1 µM
# T4 sequence (whole entry): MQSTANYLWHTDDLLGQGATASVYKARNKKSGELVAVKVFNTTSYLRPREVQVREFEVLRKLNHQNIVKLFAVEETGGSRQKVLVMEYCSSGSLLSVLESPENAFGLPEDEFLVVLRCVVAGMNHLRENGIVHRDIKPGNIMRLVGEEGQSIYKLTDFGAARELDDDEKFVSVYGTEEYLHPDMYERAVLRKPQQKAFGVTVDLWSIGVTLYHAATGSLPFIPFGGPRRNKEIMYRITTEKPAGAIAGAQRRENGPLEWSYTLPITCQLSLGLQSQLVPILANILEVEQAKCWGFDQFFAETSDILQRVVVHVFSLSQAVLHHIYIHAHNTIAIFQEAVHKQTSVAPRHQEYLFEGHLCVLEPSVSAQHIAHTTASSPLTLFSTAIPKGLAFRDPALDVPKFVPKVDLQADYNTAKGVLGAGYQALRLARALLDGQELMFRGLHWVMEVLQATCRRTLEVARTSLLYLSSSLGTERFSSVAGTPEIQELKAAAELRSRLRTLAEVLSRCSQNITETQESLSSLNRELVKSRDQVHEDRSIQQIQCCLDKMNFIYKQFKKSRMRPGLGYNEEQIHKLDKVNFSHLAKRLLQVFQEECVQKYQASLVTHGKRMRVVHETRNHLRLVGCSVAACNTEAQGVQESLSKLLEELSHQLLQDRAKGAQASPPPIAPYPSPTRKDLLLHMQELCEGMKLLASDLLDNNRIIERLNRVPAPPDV
# [11] = target: T4, Inhibitor of nuclear factor kappa-B kinase subunit epsilon (Homo sapiens); conditions: at 1 µM
# [12] = target: T5, Serine/threonine-protein kinase Nek1 (Homo sapiens) (UniProt Q96PY6); conditions: at 0.1 µM
# T5 sequence (whole entry): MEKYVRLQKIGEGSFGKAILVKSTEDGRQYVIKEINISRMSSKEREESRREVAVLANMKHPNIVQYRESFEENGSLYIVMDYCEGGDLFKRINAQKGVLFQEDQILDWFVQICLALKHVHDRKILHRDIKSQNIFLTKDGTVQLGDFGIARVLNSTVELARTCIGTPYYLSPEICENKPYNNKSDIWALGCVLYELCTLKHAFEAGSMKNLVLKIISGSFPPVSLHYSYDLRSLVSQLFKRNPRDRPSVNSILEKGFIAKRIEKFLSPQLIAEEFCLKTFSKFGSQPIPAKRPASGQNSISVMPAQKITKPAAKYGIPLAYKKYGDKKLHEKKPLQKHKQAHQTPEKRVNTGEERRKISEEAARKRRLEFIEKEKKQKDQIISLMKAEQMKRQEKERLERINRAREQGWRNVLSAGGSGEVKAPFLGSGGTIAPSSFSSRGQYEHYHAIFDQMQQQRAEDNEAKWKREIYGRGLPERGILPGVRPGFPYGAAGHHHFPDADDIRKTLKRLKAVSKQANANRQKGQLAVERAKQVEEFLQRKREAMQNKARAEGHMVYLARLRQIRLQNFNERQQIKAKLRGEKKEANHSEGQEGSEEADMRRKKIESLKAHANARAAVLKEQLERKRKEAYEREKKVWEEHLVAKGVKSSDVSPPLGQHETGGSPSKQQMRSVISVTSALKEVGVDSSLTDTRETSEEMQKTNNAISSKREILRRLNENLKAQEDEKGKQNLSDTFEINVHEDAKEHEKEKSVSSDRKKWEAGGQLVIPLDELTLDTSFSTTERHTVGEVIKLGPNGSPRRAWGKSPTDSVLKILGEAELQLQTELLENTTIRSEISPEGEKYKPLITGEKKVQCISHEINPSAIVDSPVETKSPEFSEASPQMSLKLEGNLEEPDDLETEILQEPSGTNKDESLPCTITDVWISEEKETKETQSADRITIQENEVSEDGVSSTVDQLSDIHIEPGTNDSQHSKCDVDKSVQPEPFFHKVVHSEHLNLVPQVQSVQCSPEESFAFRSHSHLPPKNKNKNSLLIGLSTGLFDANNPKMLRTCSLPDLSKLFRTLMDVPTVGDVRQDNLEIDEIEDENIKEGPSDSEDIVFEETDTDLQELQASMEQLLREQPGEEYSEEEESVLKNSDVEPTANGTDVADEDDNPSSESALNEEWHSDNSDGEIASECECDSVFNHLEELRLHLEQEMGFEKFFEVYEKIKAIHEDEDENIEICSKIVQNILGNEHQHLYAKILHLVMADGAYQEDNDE
# [13] = target: T5, Serine/threonine-protein kinase Nek1 (Homo sapiens); conditions: at 1 µM
# [14] = target: T6, Serine/threonine-protein kinase Nek2 (Homo sapiens) (UniProt P51955); conditions: at 0.1 µM
# T6 sequence (whole entry): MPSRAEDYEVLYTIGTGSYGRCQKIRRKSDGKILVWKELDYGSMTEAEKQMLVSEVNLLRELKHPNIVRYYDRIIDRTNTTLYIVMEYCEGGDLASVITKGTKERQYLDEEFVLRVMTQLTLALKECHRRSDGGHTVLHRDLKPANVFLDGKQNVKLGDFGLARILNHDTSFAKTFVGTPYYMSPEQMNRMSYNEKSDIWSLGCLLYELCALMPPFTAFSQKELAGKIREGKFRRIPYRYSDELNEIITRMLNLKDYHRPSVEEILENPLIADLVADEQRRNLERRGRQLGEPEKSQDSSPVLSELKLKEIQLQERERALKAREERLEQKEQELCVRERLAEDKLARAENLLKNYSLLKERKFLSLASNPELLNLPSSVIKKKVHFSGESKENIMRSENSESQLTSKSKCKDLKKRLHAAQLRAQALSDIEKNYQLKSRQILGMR
# [15] = target: T6, Serine/threonine-protein kinase Nek2 (Homo sapiens); conditions: at 1 µM
# [16] = target: Serine/threonine-protein kinase Nek6 (Homo sapiens) (UniProt Q9HC98); conditions: at 0.1 µM
# [17] = target: Serine/threonine-protein kinase Nek6 (Homo sapiens) (UniProt Q9HC98); conditions: at 1 µM
# [18] = target: Serine/threonine-protein kinase Nek7 (Homo sapiens) (UniProt Q8TDX7); conditions: at 0.1 µM
# [19] = target: Serine/threonine-protein kinase Nek7 (Homo sapiens) (UniProt Q8TDX7); conditions: at 1 µM
# [20] = target: T7, Serine/threonine-protein kinase Nek9 (Homo sapiens) (UniProt Q8TD19); conditions: at 0.1 µM;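 further: reported value is the mean percent inhibition of NEK9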
# T7 sequence (whole entry): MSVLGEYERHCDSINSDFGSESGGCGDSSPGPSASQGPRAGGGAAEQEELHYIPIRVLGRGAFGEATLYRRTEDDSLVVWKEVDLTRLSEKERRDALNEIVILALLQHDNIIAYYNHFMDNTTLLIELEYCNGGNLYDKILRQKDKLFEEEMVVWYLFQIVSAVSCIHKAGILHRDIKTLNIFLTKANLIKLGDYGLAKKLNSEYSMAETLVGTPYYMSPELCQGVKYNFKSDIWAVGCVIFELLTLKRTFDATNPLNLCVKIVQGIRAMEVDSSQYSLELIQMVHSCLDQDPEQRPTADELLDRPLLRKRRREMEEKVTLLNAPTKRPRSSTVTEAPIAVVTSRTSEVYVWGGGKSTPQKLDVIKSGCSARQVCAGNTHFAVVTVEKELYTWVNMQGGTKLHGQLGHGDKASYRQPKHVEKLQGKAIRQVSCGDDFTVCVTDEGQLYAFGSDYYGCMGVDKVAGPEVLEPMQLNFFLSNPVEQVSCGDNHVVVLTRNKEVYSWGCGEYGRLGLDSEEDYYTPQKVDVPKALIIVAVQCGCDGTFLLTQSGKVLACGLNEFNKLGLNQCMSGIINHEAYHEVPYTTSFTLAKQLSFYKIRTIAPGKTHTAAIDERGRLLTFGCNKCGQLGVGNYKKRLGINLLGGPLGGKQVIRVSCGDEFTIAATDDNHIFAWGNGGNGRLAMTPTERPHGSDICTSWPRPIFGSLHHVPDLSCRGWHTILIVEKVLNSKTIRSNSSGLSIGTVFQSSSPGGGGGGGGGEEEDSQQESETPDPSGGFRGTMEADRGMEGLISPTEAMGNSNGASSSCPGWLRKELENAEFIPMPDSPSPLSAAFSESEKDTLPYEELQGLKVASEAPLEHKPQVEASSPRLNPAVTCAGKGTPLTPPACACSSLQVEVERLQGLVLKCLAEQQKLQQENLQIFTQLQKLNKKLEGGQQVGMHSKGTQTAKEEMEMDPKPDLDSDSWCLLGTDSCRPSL
# Sequence of Serine/threonine-protein kinase Nek6 (Homo sapiens) (Q9HC98 whole entry): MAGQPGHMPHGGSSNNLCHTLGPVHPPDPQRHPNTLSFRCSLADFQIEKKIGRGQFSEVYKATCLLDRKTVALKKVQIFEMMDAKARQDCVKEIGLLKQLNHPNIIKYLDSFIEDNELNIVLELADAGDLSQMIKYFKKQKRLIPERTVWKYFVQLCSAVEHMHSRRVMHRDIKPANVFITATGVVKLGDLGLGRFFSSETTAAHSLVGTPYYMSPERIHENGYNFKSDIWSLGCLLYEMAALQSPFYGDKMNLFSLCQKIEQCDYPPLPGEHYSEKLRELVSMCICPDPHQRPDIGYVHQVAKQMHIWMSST
# Sequence of Serine/threonine-protein kinase Nek7 (Homo sapiens) (Q8TDX7 whole entry, looked up): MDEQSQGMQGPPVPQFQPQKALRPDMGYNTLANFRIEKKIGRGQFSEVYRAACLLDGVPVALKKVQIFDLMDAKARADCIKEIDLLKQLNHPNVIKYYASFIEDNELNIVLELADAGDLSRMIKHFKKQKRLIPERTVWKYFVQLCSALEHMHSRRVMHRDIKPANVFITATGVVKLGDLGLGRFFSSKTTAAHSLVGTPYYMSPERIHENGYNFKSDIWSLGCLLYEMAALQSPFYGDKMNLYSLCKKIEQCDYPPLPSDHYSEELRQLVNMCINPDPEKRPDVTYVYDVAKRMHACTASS
# Sequence of Casein kinase II subunit alpha (Homo sapiens) (P68400 whole entry, looked up): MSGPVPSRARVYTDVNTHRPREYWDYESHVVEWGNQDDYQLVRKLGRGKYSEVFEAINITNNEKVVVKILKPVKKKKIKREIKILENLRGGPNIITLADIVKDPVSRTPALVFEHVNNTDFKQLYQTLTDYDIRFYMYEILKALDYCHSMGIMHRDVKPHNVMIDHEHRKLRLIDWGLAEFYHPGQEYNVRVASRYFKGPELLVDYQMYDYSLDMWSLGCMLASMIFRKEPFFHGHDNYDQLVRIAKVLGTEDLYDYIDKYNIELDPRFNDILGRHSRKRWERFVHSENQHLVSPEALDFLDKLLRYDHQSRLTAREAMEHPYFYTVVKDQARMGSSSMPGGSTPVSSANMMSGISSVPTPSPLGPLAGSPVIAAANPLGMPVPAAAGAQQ
# Sequence of Sphingosine kinase 1 (Homo sapiens) (Q9NYA1 whole entry): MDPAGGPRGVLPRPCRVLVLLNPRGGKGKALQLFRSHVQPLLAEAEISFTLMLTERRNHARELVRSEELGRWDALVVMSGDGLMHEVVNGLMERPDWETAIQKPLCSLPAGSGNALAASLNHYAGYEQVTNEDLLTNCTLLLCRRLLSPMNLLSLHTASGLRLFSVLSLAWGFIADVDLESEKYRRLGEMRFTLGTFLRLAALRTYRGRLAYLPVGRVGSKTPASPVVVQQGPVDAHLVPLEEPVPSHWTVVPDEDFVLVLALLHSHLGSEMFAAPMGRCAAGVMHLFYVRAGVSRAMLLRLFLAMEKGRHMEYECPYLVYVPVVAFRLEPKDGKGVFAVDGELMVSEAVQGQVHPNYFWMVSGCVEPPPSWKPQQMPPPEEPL
compound,measurement,setting,value
O=C(Nc1n[nH]c2nc(-c3ccco3)c(Br)cc12)C1CC1,inhibition,[1],-1.04%
same,inhibition,[2],0.57%
same,inhibition,[3],0.07%
same,inhibition,[4],-0.1%
same,inhibition,[5],-1.87%
same,inhibition,[6],-4.07%
same,inhibition,[7],-2.15%
same,inhibition,[8],1.61%
same,inhibition,[9],2.38%
same,inhibition,[10],3.19%
same,inhibition,[11],3.64%
same,inhibition,[12],2.9%
same,inhibition,[13],1.85%
same,inhibition,[14],4.03%
same,inhibition,[15],3.85%
same,inhibition,[16],3.21%
same,inhibition,[17],0.56%
same,inhibition,[18],4.18%
same,inhibition,[19],3.03%
same,inhibition,[20],1.02%
